{"source": "the supplement of paper PMC12067093", "about": "“Discovery and optimisation of a covalent ligand for TRIM25 and its application to targeted protein ubiquitination” (Chemical Science, 2025)", "target": "WDR43_Q15061_158_HIVEWNVQTCK (UniProt Q15061)", "sequence (Q15061 whole entry, looked up)": "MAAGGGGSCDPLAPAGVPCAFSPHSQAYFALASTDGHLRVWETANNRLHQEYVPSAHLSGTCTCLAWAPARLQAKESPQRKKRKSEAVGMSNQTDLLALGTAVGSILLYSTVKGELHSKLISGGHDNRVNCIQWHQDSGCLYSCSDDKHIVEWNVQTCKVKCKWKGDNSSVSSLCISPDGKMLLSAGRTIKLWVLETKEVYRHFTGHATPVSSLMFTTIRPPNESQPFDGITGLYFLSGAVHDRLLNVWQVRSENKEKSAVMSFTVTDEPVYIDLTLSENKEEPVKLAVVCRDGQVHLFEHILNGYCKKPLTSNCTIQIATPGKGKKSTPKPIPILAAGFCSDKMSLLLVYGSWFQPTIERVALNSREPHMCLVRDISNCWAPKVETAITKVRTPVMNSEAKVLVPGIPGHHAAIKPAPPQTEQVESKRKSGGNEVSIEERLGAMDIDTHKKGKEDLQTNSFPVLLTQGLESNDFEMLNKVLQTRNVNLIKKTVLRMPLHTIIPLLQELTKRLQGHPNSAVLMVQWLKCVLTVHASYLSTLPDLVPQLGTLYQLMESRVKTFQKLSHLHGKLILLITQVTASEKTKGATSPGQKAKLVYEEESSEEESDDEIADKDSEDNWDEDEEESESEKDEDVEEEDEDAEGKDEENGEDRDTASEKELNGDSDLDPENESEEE", "assay": "probe-labelled cysteine peptide fold change vs DMSO (competition) (log2 fold change); higher = less target engagement (more negative = stronger competition)", "settings": "THP-1, incubation time: 4 h", "note": "The full data set covers some 21,000 targets. This sample favours those with the largest changes.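 Note: competitive profiling in live THP-1 cells: cysteine peptides tagged with an iodoacetamide desthiobiotin (IA-DTB) probe, intensity after compound treatment relative to DMSO-treated cells.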", "data": [{"smiles": "Cc1cc(C(=O)N2CCCN(C(=O)CCl)CC2)ccc1-c1ccccc1", "note": "[compound 10]", "values": [{"measurement": "probe-labelled cysteine peptide fold change", "setting": "10 µM", "result": -0.0124}, {"measurement": "probe-labelled cysteine peptide fold change", "setting": "50 µM", "result": -0.0233}]}]}
